The sample as a whole holds a higher share of hits than the screen did.
RECQ1 inh-1 – qHTS Assay for Inhibitors of RecQ-Like Dna Helicase 1 (RECQ1) | ATP-dependent DNA helicase Q1 (Homo sapiens), P46063 | RECQ1 DNA unwinding, red fluorescence kinetic read | Potency, µM (highest dose often 57.3 µM), without a hit: at the top dose activity, negative = inhibition, hits mostly inhibitors | 240,000 tested, 0.54% active;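 further: plate controls were vehicle for no effect and no enzyme for full effect; nearly all actives have a fitted effect of over 30% in size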
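50 nM RECQ1T1 preincubated 15 min with compound in Tris pH 8.0 buffer with MgCl2, DTT, Tween-20 and 2.5 ug/ml poly(dI-dC); started with 200 nM TAMRA/BHQ-2 forked duplex and 2 mM ATP. Unwinding read as fluorescence (525/598 nm), two reads 2 h apart.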
GCN5L2 inh – qHTS Assay for Inhibitors of GCN5L2 | Histone acetyltransferase KAT2A (Homo sapiens), Q92830 | GCN5L2 HAT assay, ThioGlo1 CoA-SH fluorescence | Potency, µM (titrated, usually from 58.9 µM), without a hit: top-dose activity change, negative = inhibition, hits mostly inhibitors | 390,000 tested, 0.21% active
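Fluorescence readout, Ex340nm/Em540nm: ThioGlo1 (50uM final) reacts with free CoA thiol released as 20nM GCN5L2 acetylates H3(1-25) peptide (75uM) using acetyl-CoA (70uM). Compound and enzyme sat 15 min beforehand; 20 min room-temperature reaction.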
BLM inh – qHTS Assay for Inhibitors of Bloom's syndrome helicase (BLM). RecQ-like DNA helicase BLM (Homo sapiens), P54132. recombinant BLM DNA unwinding, fluorescence dequenching. Potency, µM (top dose mostly 56.1 µM), for the others: at the highest dose activity change, negative = inhibition, usual class: inhibitors. 350,000 tested, 0.2% active. AID 2528, 2010;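 further: plate controls were vehicle for no effect and no enzyme for full effect; nearly all actives have a fitted effect of over 35% in size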
TDP1 block – qHTS Assay for Inhibitors of Tyrosyl-DNA Phosphodiesterase (TDP1); Tyrosyl-DNA phosphodiesterase 1 (Homo sapiens), Q9NUW8; recombinant TDP1, AlphaScreen DNA substrate cleavage; Potency, µM (highest dose often 130 µM), for inactives: top-dose activity change, negative = inhibition, hits mostly inhibitors; 350,000 tested, 0.28% active; AID 485290, 2010; further: nearly all actives have a fitted effect of over 40% in size
Target sequence (Q9NUW8 whole entry, looked up): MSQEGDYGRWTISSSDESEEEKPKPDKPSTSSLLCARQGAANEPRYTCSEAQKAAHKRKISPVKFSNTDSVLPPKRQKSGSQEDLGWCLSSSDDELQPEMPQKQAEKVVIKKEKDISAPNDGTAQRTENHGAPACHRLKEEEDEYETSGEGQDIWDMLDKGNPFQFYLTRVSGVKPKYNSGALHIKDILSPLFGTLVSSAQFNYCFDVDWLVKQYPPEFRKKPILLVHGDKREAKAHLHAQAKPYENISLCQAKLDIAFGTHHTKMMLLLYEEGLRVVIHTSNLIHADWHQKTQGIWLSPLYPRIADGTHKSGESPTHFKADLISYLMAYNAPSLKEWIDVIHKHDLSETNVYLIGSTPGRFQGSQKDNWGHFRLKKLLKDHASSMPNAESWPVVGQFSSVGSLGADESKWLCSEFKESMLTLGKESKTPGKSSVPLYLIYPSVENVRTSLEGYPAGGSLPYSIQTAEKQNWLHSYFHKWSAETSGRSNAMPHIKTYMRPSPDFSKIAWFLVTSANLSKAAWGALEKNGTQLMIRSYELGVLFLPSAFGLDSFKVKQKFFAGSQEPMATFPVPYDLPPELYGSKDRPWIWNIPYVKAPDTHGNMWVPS
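Signal: AlphaScreen proximity between streptavidin donor and anti-FITC acceptor beads on intact substrate. Reaction: Tdp1 1 nM, substrate 15 nM final, 5 min RT after 15 min compound preincubation.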
APE1 inh-1 – qHTS Assay for Inhibitors of the Human Apurinic/apyrimidinic Endonuclease 1 (APE1); DNA repair nuclease/redox regulator APEX1 (Homo sapiens), P27695; recombinant APE1, TAMRA/BHQ-2 abasic DNA cleavage fluorescence; Potency, µM (titrated, usually from 65.8 µM), for the others: top-dose activity change, negative = inhibition, actives largely listed as inhibitors; 350,000 tested, 0.35% active; AID 2517, 2012;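 further: plate controls were vehicle for no effect and reference inhibitor for full effect; nearly all actives have a fitted effect of over 55% in size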
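Step 1: APE1 (0.75 nM) with compound, 15 min RT. Step 2: add 50 nM fluorophore/quencher THF duplex. Step 3: three fluorescence reads 60 s apart (525/598 nm); read 3 minus read 1 = reaction progress.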
KDM4E inh – qHTS Assay for Inhibitors of Human Jumonji Domain Containing 2E (JMJD2E). Potency, µM (titrated, usually from 57.1 µM), for the others: at the top dose activity change, negative = inhibition, most hits filed as inhibitors. JMJD2E catalytic domain, FDH-coupled NADH fluorescence (FDH is formaldehyde dehydrogenase). 230,000 tested, 1.6% active. Lysine-specific demethylase 4E (Homo sapiens), B2RXH2. AID 2147, 2009; active means well fitted inhibition curve with a large enough effect, not every such curve was filed as active; inconclusive means small, poorly fitted or top-dose-only effect, or another doubt; inactive means no such curve, though single readings can be large or run the other way;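 further: 0% = wells with enzyme and -100% = buffer wells without enzyme; nearly all actives have a fitted effect of over 50% in size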
APE1 dye cs – Counterscreen for APE1 Inhibitors: Fluorescent Dye Displacement Assay; Potency, µM (titrated, usually from 28.5 µM), inactives show top-dose activity change, negative = inhibition, most hits filed as inhibitors; 480 tested, 7% active; shares compounds with APE1 inh-1; DNA fluorescent dye displacement counterscreen, fluorescence; AID 2564, 2010;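 further: loss of thiazole orange fluorescence as the dye is displaced from duplex DNA; 0% = ThO with dsDNA and no compound and -100% = ThO without dsDNA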
Endo IV inh – Counterscreen for APE1 Inhibitors: qHTS Assay for Inhibitors of Endonuclease IV; shares compounds with APE1 inh-1; E. coli Endo IV, fluorogenic AP-site DNA cleavage; Potency, µM (top dose mostly 27.1 µM), for inactives: top-dose activity change, negative = inhibition, actives largely listed as inhibitors; 560 tested, 4% active; AID 2565, 2010;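 further: plate controls were uninhibited enzyme wells for no effect and no enzyme buffer wells for full effect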
APE1 inh-2 – Confirmation qHTS Assay for Inhibitors of the Human Apurinic/apyrimidinic Endonuclease 1 (APE1); 750 tested, 44% active; shares compounds with APE1 inh-1; Potency, µM (top dose mostly 57.1 µM), for inactives: top-dose activity change, negative = inhibition, usual class: inhibitors; purified APE1, fluorogenic abasic-site DNA cleavage; AID 2572, 2010; further: nearly all actives have a fitted effect of over 30% in size
APE1 FP – qHTS FP-Based Assay for Inhibitors of the Human Apurinic/apyrimidinic Endonuclease 1 (APE1); shares compounds with APE1 inh-1; APE1 binding to TAMRA-labelled double-stranded DNA, fluorescence polarization displacement; 480 tested, 7% active; Potency, µM (top dose mostly 28.5 µM), for the others: top-dose activity, negative = inhibition, usual class: inhibitors
RECQ1 inh conf – Confirmation qHTS Assay for Inhibitors of RecQ-Like Dna Helicase 1 (RECQ1). shares compounds with RECQ1 inh-1. RECQ1 helicase DNA unwinding, fluorescence. Potency, µM (titrated, usually from 229 µM), without a hit: at the highest dose activity change, negative = inhibition, hits mostly inhibitors. 610 tested, 28% active. AID 2708, 2010; further: nearly all actives have a fitted effect of over 45% in size
RECQ1 ADP FP – Counterscreen for RECQ1 Inhibitors: ADP Fluorescence Polarization Displacement Assay; 530 tested, 27% active; ADP fluorescence polarization displacement counterscreen; shares compounds with RECQ1 inh-1; Potency, µM (top dose mostly 228 µM), without a hit: top-dose activity change, negative = inhibition, most hits filed as inhibitors; further: nearly all actives have a fitted effect of over 45% in size
RECQ1 inh-2 – Confirmation qHTS Assay for Inhibitors of RecQ-Like Dna Helicase 1 (RECQ1) - Round 2 Cherry Picks; shares compounds with RECQ1 inh-1; recombinant RECQ1 DNA unwinding, red fluorescence; Potency, µM (top dose mostly 119 µM), without a hit: at the highest dose activity, negative = inhibition, usual class: inhibitors; 1,100 tested, 15% active; further: nearly all actives have a fitted effect of over 50% in size
An asterisk follows results filed as active; i = inactive; ? = inconclusive; · = no result shown; ! = not active in a repeat; [ ] = another dose, or the depositor's remark. Unless noted, the call rests on the fitted dose curve; in most records, active means well fitted curve in the direction sought with a large enough effect; inconclusive means small, poorly fitted or top-dose-only effect, or another doubt; inactive means no such curve, though single readings can be large; an effect the other way counts as inactive or inconclusive. Unless noted, on the % scale 0 is the no-effect control and ±100 the full control effect; potency means the concentration at half of the fitted maximal effect.

SMILES | RECQ1 inh-1 | GCN5L2 inh | BLM inh | TDP1 block | APE1 inh-1 | KDM4E inh | Endo IV inh | APE1 inh-2 | APE1 FP | others
O=C(CSc1ncnc2sc3c(c12)CCCC3)c1ccco1 | ? | -15% | -20% | -7% | ? | ? | · | · | · | RECQ1 inh-2=-23%
N#C/C(=C\c1ccccc1C(=O)O)c1nc2ccccc2[nH]1 | · | -9% | -8% | · | 16% | · | · | · | ·
NC(=O)c1ccc(-n2nnnc2SCC(=O)c2ccc(O)c(O)c2)cc1 | 8.9µM* | -14% | -22% | · | 4µM* | 0.71µM* | 128% | 11µM* | -1% | APE1 dye cs=-4%;RECQ1 inh-2=?
COC(=O)c1ccccc1NC(=O)c1noc2c1CCC2 | ? | ? | ? | 11µM* | ? | -24% | 24% | 11µM* | ? | APE1 dye cs=?;RECQ1 inh-2=?
COc1ccc(CNc2nc(-c3ccccc3OC)nc3ccccc23)c(OC)c1 | 2% | -18% | 114% | 4% | 5% | -6% | · | · | ·
CC1=NOC(=O)/C1=C/c1ccc(O)c(Br)c1 | · | 26% | 0% | · | 23% | · | · | · | ·
CC[C@@]1(c2ccccc2)NC(=O)NC1=O | -9% | 41% | -3% | 4% | 0% | · | · | · | ·
Cc1ccc(C(=O)Nc2ccc(S(=O)(=O)O)c3cc(S(=O)(=O)O)cc(S(=O)(=O)O)c23)cc1NC(=O)c1cccc(NC(=O)Nc2cccc(C(=O)Nc3cc(C(=O)Nc4ccc(S(=O)(=O)O)c5cc(S(=O)(=O)O)cc(S(=O)(=O)O)c45)ccc3C)c2)c1 | 20µM* | ? | -10% | 4.5µM* | 22µM* | -2% | 14µM* | 8.9µM* | · | RECQ1 inh conf=2.5µM*;RECQ1 ADP FP=200%
Cc1ccc(S(=O)(=O)Nc2csc(C)c2C(=O)O)cc1 | ? | -18% | -2% | · | 11µM* | -4% | -1% | ? | ? | APE1 dye cs=-7%;RECQ1 inh-2=?
COCCCNc1c2c3c(cccc3[nH]c1=O)C(=O)c1ccccc1-2 | 25µM* | ? | -10% | 4% | ? | -12% | 13µM* | ? | 4µM* | RECQ1 inh-2=56µM*
Cc1cc(C)c(S(=O)(=O)NCc2csc(-c3ccccc3)n2)c(C)c1 | · | -8% | -9% | 3% | · | · | · | · | ·
CC[C@H](C)[C@H](NC(=O)[C@H](CC(C)C)NC(=O)[C@@H](N)CO)C(=O)NCC(=O)N[C@@H](CCCN=C(N)N)C(=O)N[C@@H](CC(C)C)C(=O)O | 6% | -7% | 0% | 7% | -2% | · | · | · | ·
Nc1c(-c2ccccc2)cc[nH]c1=O | · | · | · | 5% | · | · | · | · | ·
CCN(CC)c1ccc(C(=O)NCc2ccc3c(c2)CCN3C(=O)c2ccc(F)cc2)cc1 | · | -2% | -5% | 3% | · | · | · | · | ·
COc1cc(O)c2c(c1)oc(=O)c1c3cc(O)c(O)cc3oc21 | 2.5µM* | ? | 13µM* | · | 1.8µM* | · | 87%[57.1 µM] | 4.5µM* | 1%[57.1 µM] | APE1 dye cs=8.9µM*;RECQ1 inh conf=14µM*;RECQ1 ADP FP=45µM*;RECQ1 inh-2=2.2µM*
COc1ccc(Cn2c(SCc3ccc(C(=O)NCc4cccs4)cc3)nc3ccncc32)cc1 | · | -7% | -3% | 4% | · | · | · | · | ·
CCCCC1=CC2=C(c3ccco3)C(=O)C(C)(OC(=O)c3ccc(OC)cc3)C(=O)C2=CN1Cc1ccco1 (stereo unspecified) | 6.3µM*! | -17% | ? | · | 7.1µM* | 13µM*! | -3% | ? | -4% | APE1 dye cs=-9%;RECQ1 inh-2=-9%
O=C(CSC1CC(=O)N(CC(c2ccccc2)c2ccccc2)C1=O)Nc1ccc(Cl)cc1 (stereo unspecified) | ? | -9% | -13% | -2% | ? | 0% | ? | ? | 13% | APE1 dye cs=48%;RECQ1 inh-2=?
CC1(C)CCC[C@@](C)([C@H]2CC[C@]3(C)[C@@H]2[C@H](O)CC2[C@@]4(C)CC[C@H](O)C(C)(C)[C@@H]4[C@@H](O)C[C@]23C)O1 (stereo partly specified) | -4% | 0% | -10% | 6% | 12% | · | · | · | ·
